We go through 26 molecules from PubChem BioAssay (Tox21).

A short description of assay [1]: Human pregnane X receptor (PXR) small molecule agonists, qHTS cell viability counter screen (AID 1346977). Further: nearly all actives have a fitted effect of over 50% in size. Further: potency means the concentration at half of the fitted maximal effect. The gist of the method: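 Cytotoxicity counter screen run in the same wells as the PXR luciferase assay, using PXR-Luc HepG2 cells in charcoal-stripped serum medium. Viability: CellTiter-Fluor fluorescence after 24hr compound treatment.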
On the technique in general: qHTS replaces the single test concentration by a dilution series.

Assay [2] is described as follows: Caspase-3/7 induction in CHO-K1 cells by small molecules, qHTS cell viability counter screen (AID 1346979). Further: nearly all actives have a fitted effect of over 35% in size. Further: potency means the concentration at half of the fitted maximal effect. The method in brief: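 Cytotoxicity counter screen run in parallel with the caspase-3/7 assay: CHO-K1 cells, 16hr compound treatment at 37C, then CellTiter-Fluor for 1hr before fluorescence reading.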
Assay [3] can be described thus: Caspase-3/7 induction in CHO-K1 cells by small molecules, qHTS assay (AID 1346980). Further: nearly all actives have a fitted effect of over 15% in size. Further: potency means the concentration at half of the fitted maximal effect. On caspase-3/7 activation: on the % scale 0 is the no-effect control and ±100 the full control effect. The gist of the method: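 Luminescent Caspase-Glo 3/7 read (30min, room temperature) quantified apoptosis induction. Cells were wild-type CHO-K1, treated with compound for 17hr at 37 C and 5% CO2.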
Assay [4] deals with Nuclear receptor subfamily 1 group I member 2 (Homo sapiens) (UniProt O75469). Kind of assay: Human pregnane X receptor (PXR) small molecule agonists, qHTS assay (AID 1346982). Further: nearly all actives have a fitted effect of over 35% in size. Further: potency means the concentration at half of the fitted maximal effect. The method in brief: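 Luciferase signal from ONE-Glo (30 min, room temperature) measured activation of hPXR-driven CYP3A4 reporter expression in PXR-Luc HepG2 cells treated with compounds for 24 hr at 37 C.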
Chain of Nuclear receptor subfamily 1 group I member 2 (Homo sapiens) (O75469 whole entry, looked up): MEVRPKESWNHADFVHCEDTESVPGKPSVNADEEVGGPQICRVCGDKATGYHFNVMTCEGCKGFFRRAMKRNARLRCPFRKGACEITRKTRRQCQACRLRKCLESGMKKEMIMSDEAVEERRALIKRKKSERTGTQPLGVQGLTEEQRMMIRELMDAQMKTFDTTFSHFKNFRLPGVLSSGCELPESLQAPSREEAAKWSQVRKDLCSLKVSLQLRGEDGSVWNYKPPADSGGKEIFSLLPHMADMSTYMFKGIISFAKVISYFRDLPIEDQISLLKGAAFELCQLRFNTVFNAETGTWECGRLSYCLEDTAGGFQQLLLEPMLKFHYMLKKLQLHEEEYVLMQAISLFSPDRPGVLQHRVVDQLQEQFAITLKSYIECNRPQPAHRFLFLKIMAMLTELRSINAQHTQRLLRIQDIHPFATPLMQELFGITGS

In assay [5] the target is Cytochrome P450 2D6 (Homo sapiens) (UniProt P10635). Kind of assay: Cytochrome P450 Family 2 Subfamily D Member 6 (CYP2D6) small molecule antagonists: luciferase reporter qHTS assay (AID 1671196). Further: nearly all actives have a fitted effect of over 50% in size. Further: potency means the concentration at half of the fitted maximal effect. On activity change, negative = inhibition: series mostly up to about 120 µM; on the % scale 0 is the no-effect control and ±100 the full control effect. The method in brief: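 Read-out is luminescence from luciferin formed by CYP2D6 turnover of a proluciferin substrate, recorded as relative luminescence units. Reactions ran 1 h at room temperature after NADPH regeneration solution was added.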
Chain of Cytochrome P450 2D6 (Homo sapiens) (P10635 whole entry, looked up): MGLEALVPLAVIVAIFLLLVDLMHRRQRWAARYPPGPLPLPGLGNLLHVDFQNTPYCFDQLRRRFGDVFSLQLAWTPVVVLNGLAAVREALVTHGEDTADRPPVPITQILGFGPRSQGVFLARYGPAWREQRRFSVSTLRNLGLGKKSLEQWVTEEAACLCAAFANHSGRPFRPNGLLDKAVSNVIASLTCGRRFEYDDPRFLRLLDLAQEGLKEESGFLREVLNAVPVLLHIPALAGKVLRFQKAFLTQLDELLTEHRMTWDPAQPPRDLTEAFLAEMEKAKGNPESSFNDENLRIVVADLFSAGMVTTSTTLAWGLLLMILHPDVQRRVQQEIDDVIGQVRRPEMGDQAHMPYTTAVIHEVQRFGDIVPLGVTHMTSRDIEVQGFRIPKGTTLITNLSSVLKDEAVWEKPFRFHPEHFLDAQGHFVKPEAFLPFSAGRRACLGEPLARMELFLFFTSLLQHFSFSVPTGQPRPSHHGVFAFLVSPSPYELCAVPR
In general terms: In a reporter assay the amount or activity of a reporter protein is the signal.

Assay [6] in a line: Caspase-3/7 induction in HepG2 cells by small molecules, qHTS assay (AID 1346978). Further: nearly all actives have a fitted effect of over 15% in size. Further: potency means the concentration at half of the fitted maximal effect. On caspase activation: on the % scale 0 is the no-effect control and ±100 the full control effect. The gist of the method: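 Caspase-3/7 induction was measured by Caspase-Glo 3/7 luminescence (30 min, room temperature) after a 17 hr compound exposure of wild-type HepG2 cells seeded at 2,000 per well and pre-incubated 5 hr.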
Assay [7] can be described thus: Caspase-3/7 induction in HepG2 cells by small molecules, qHTS cell viability counter screen (AID 1346981). Further: nearly all actives have a fitted effect of over 30% in size. Further: potency means the concentration at half of the fitted maximal effect. The gist of the method: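 HepG2, WT, 2,000 cells/well; 5 hr pre-incubation 37 C/5% CO2; compound pin-transferred from DMSO; 16 hr exposure; CellTiter-Fluor, 1 hr; fluorescence read.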
Assay [8] has as its target Nuclear receptor subfamily 1 group I member 2 (Rattus norvegicus) (UniProt Q9R1A7). As to the kind of experiment: Rat pregnane X receptor (rPXR) activation by small molecules, qHTS assay (AID 1346983). Further: nearly all actives have a fitted effect of over 20% in size. Further: potency means the concentration at half of the fitted maximal effect. On max activation: on the % scale 0 is the no-effect control and ±100 the full control effect. To be noted: rPXR luciferase reporter cells, One-Glo luminescence, 24 h; max activation: hits give high values. The gist of the method: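 Luminescent readout (One-Glo luciferase, 30 min room temperature) followed 24 hr compound treatment at 37 C of rPXR cells plated 2,000 per well and preincubated 5hr; qHTS format with compounds delivered in DMSO.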

Assay [9] concerns the target Nuclear receptor subfamily 1 group I member 2 (Homo sapiens) (UniProt O75469). As to the kind of experiment: CYP3A4 induction through human pregnane X receptor (PXR) by small molecules, qHTS assay (AID 1346984). Further: on the % scale 0 is the no-effect control and ±100 the full control effect; nearly all actives have a fitted effect of over 40% in size. The gist of the method:
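Luminescence readout: luciferase signal after One-Glo (30 min, room temperature), following 3 h at 37C with 3uM final Luciferin-IPA P450 substrate. Cells were DPX-2 (HepG2, PXR/CYP3A4-luc co-transfected) dosed for 24 h.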

Assay [10] has the same target. Kind of assay: Human pregnane X receptor (PXR) activation by small molecules, qHTS assay (AID 1346985). Further: potency means the concentration at half of the fitted maximal effect; nearly all actives have a fitted effect of over 40% in size. The gist of the method: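 DPX-2 cells (HepG2 co-transfected with a PXR response element and a CYP3A4-promoter luciferase construct) were seeded at 2,000 per well, rested 5 hr at 37C, then exposed to DMSO-dissolved compounds for 24 hr. Activation was read as luciferase luminescence.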

Several values for one entry are separate records, joined by “and”; a condition that tells them apart may be missing. Equal entries are not always repeated. Values without a mark were called inactive. Inconclusive results are not listed. Activity calls are given as the source filed them. The call rests on the fitted dose curve; in most records, active means well fitted curve in the direction sought with a large enough effect in the repeat runs; inconclusive means weak or mixed curves; inactive means no such curve, though single readings can be large; an effect the other way counts as inactive or inconclusive.

Chain of Nuclear receptor subfamily 1 group I member 2 (Rattus norvegicus) (Q9R1A7 whole entry, looked up): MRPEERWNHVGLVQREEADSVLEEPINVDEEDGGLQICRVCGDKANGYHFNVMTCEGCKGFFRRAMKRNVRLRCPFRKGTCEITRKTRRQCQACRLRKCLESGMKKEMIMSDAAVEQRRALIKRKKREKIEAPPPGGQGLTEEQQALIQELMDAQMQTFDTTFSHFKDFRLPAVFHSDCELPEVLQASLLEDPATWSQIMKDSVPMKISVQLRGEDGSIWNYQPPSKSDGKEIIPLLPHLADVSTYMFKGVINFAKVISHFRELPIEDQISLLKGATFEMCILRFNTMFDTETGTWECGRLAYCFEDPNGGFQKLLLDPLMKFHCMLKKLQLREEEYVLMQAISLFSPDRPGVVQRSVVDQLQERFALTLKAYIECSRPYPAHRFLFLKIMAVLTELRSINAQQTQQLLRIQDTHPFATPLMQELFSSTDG

For the molecule `COc1cc(-c2nc(NC(=O)c3cc4cc(C)cc(C)c4n3CC(=O)O)sc2CCC2CCCCC2)c(OC)cc1Cl`, the Potency in assay [1] was 31.5 µM (active); in assay [2], 19.9 µM (active); in [3], 56 µM (active); in [4] it was 28.1 µM (active). Also, the Potency entry in assay [5] is “inactive”.
In the case of `Cc1c(C)c2c(c(C)c1O)CCC(C)(COc1ccc(CC3SC(=O)NC3=O)cc1)O2` (stereo not given), the Potency result in assay [1], in assay [6], in [3], in [7] and in [5] was “inactive” each time. For the same molecule, the max activation in assay [8] was -5.73%.
Consider `Cc1cccc(N(C)C(=S)Oc2ccc3c(c2)C2CCC3C2)c1` (stereo not given), for which the Potency result in assay [1], in [6], in assay [3] and in assay [7] was “inactive” in each case. Also, the Potency in [4] was 11.9 µM (active).
`CCCCC(CC)COC(=O)c1ccccc1C(=O)O` (stereo not given): the Potency result in [1], in [6] and in assay [3] was “inactive” in each case. The Potency in assay [4] is 35 µM (active).
Turning to `O=C(OC[C@H]1O[C@@H](OC(=O)c2cc(O)c(O)c(OC(=O)c3cc(O)c(O)c(O)c3)c2)[C@H](OC(=O)c2cc(O)c(O)c(OC(=O)c3cc(O)c(O)c(O)c3)c2)[C@@H](OC(=O)c2cc(O)c(O)c(OC(=O)c3cc(O)c(O)c(O)c3)c2)[C@@H]1OC(=O)c1cc(O)c(O)c(OC(=O)c2cc(O)c(O)c(O)c2)c1)c1cc(O)c(O)c(OC(=O)c2cc(O)c(O)c(O)c2)c1`, the caspase activation in assay [6] was -2.85% [at 19 µM]. Further, the Potency in assay [2] is 16.5 µM (active); in assay [7], 18.5 µM (active); in assay [10] it was 10 µM (active). Also, the caspase-3/7 activation in [3] is 0.641% [at 19 µM]. Besides, the activation in assay [4] was -5.98% [at 19 µM]. Also, in assay [8], the max activation is -10.1%. Further, the Potency result in assay [9] is “inactive”. Further, the activity change, negative = inhibition in assay [5] is -17.1% [at 23.6 µM].
`CCCCCCCCCCCC(=O)NCCCN(C)C`: the Potency in assay [1] was 38.6 µM (active); in [2], 54.5 µM (active); in [5], 12.6 µM (active).
As to `CCC1OCC(COc2ccc(Oc3ccccc3)cc2)O1` (stereo not given), the Potency result in [6], in [2], in [3], in [7] and in assay [5] was “inactive” each time. Moreover, the Potency in assay [4] was 34.4 µM (active).
For `CCN(C(=O)c1cc(C)cc(OC[C@H](C)Nc2ccncc2)c1)C(C)C`, the Potency entry in [6], in assay [2], in assay [3] and in assay [7] was “inactive” each time. Besides, the Potency in [4] was 17 µM (active); in assay [5] it was 22.2 µM (active).
Consider `[Cl][Bi]([Cl])([c]1ccccc1)([c]1ccccc1)[c]1ccccc1`, for which the Potency result in assay [6] and in [3] was “inactive” in each case. Besides, the Potency in [2] is 3.05 µM (active); in [7], 68.2 µM (active); in [4], 0.483 µM (active); in [5], 6.29 µM (active).
`Cc1cc(O)c(C(C)(C)C)cc1C(C)(C)C`: the Potency in [6] and in [2] was 61.1 µM (active) throughout.
As for `COc1cccc(N)c1`, the Potency result in [6], in [3] and in [7] was “inactive” throughout. The Potency in [2] was 24.5 µM (active).
With `Oc1ccc(N=Nc2ccccc2)cc1`, the Potency entry in assay [6] and in [3] was “inactive” in each case. The figures for the Potency in assay [2] and in assay [7] were 61.9 µM (active) and 55.2 µM (active), respectively.
As to `N#CSc1ccc(N)c([N+](=O)[O-])c1`, the Potency entry in assay [6] and in [3] was “inactive” each time. Moreover, the Potency in assay [2] was 38.8 µM (active); in assay [7], 54.8 µM (active); in [4], 12.3 µM (active).
In the case of `NNC(=O)c1cccc(C(=O)NN)c1`, the Potency result in assay [6], in assay [2], in [3], in assay [7] and in [4] was “inactive” in each case.
As to `O=[N+]([O-])c1ccccc1Nc1ccccc1`, the Potency entry in assay [6], in assay [2], in assay [3] and in assay [7] was “inactive” in each case.
Turning to `OCCN1CCN(CC/C=C2/c3ccccc3Sc3ccc(C(F)(F)F)cc32)CC1`, the Potency is 29.8 µM (active) in assay [1], 29.8 µM (active) in assay [2], 33.5 µM (active) in assay [7] and 6.92 µM (active) in assay [5]. For the same molecule, in assay [4], the Potency entry was “inactive”. Besides, the max activation in assay [8] was -7.9%.
For the molecule `O=Cc1cc(O)ccc1Br`, the Potency result in [6], in assay [2], in [3] and in assay [7] was “inactive” each time.
Take `CCCCCCCCCOC(=O)c1ccc(O)cc1`: the figures for the Potency in [6], in assay [2] and in assay [7] were 53.7 µM (active), 53.7 µM (active) and 60.3 µM (active), respectively. Moreover, the Potency entry in [3] and in assay [4] was “inactive” in each case.
For the molecule `O=[N+]([O-])c1cc([N+](=O)[O-])c2ccc(S(=O)(=O)O)cc2c1O`, the Potency is 27.1 µM (active) in [1], 21.6 µM (active) in assay [2] and 24.2 µM (active) in assay [7].
As to `CC(C)(C)CC(C)(C)c1ccc(OCCOCC[N+](C)(C)Cc2ccccc2)cc1`, the Potency entry in assay [6] and in assay [3] was “inactive” in each case. The Potency in assay [2] and in assay [7] was 61.1 µM (active) each time.
For `CCCCCOc1ccccc1/C(=C\SC)n1ccnc1`, the Potency result in [6], in assay [3] and in [7] was “inactive” throughout. The Potency in assay [2] was 16.8 µM (active); in [4], 2.98 µM (active); in assay [5], 4.36 µM (active).
For the molecule `CC1=C(/C=C/C(C)=C/C=C/C(C)=C/C=O)C(C)(C)CCC1`, the Potency in assay [1] was 60.8 µM (active); in [2], 21.6 µM (active); in assay [7], 60.8 µM (active); in [4], 15.3 µM (active); in [5], 63 µM (active).
Take `O=C(OCC(COC(=O)c1ccccc1)(COC(=O)c1ccccc1)COC(=O)c1ccccc1)c1ccccc1`: the Potency entry in assay [6], in [2], in assay [3], in assay [7], in assay [4] and in [5] was “inactive” each time.
As to `CC1(C)CCC(C)(C)c2cc(C(=O)Nc3ccc(C(=O)O)cc3)ccc21`, the Potency entry in assay [1] and in [5] was “inactive” each time. In addition, the Potency in [2] is 48.6 µM (active).
Regarding `Clc1ccccc1C(c1ccccc1)(c1ccccc1)n1ccnc1`, the Potency entry in assay [6], in assay [3] and in assay [9] was “inactive” in each case. The Potency in assay [2] is 8.63 µM (active) and 7.5 µM (active); in assay [7], 48.6 µM (active); in assay [4], 770 nM (active) and 11.9 µM (active); in assay [8] it was 3.98 µM (active); in assay [5] it was 39.9 µM (active).
As to `CCCCCCCCCCCCCCCC[N+](C)(C)CCN(Cc1ccc(OC)cc1)c1ncccn1`, the Potency in [1] was 29.8 µM (active); in assay [2] it was 26.6 µM (active); in [5] it was 15.5 µM (active). The Potency result in assay [4] and in assay [9] was “inactive” in each case. Also, the max activation in assay [8] was -2.3%.
